# Assay outcomes from PubChem.
# GALK inhibitor: GALK (human) enzyme inhibition; Potency, µM (top dose mostly 57.5 µM), without a hit: at the highest dose activity, negative = inhibition, usual class: inhibitors; 44,000 tested, under 10 active; AID 1347072; recombinant GALK, Kinase-Glo ATP luminescence, 1 h; P51570;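 also: plate controls were full GALK reaction for no effect and reaction lacking GALK for full effect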
#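 Luminescent ATP-depletion readout (Kinase-Glo Plus) after 1 h room-temperature incubation of human GALK (5 nM) with galactose 100 µM and ATP 35 µM, pH 8.0 HEPES/Mg2+ buffer; compounds tested in qHTS format.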
# TSG101-PTAP inh: blocks PTAP binding to human TSG101, validation | Fluorescence polarization, FITC-PTAP peptide/Tsg101, 20 min | Q99816 | Potency, µM (highest dose often 115 µM), most hits filed as inhibitors | 44,000 tested, under 10 active; also: potency is read from the fitted curve at half-maximal effect; 0% is about no effect
# Target sequence (Q99816 whole entry, looked up): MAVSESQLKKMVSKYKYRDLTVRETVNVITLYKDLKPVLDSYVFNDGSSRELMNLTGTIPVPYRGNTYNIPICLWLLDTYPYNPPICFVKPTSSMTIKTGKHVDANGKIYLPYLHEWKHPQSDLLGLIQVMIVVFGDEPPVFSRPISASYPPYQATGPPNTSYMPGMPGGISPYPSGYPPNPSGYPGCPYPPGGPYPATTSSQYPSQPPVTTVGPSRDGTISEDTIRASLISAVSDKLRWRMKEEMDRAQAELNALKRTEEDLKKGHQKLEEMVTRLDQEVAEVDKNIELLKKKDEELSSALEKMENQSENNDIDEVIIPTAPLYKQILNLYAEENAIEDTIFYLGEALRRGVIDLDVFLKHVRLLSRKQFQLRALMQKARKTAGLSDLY
#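 Fluorescence polarization binding of Tsg101 binding domain (10 uM final) to FITC-labeled PTAP-motif peptide (50 nM final) in HEPES pH 7.5/NaCl/Tween 20/EDTA/TCEP buffer; 20 min at r.t. Actives by curve class, <25 µM, efficacy <60% inhibition.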
# NTMT1 inhibitor: NTMT1 methyltransferase inhibition. 59,000 tested, 2.5% active. NTMT1 MTase-Glo SAH luminescence, purified enzyme. AID 1645870. Q9BV86. Potency, µM (series often up to 114 µM), for inactives: at the highest dose activity change, negative = inhibition, most hits filed as inhibitors;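 also: potency is read from the fitted curve at half-maximal effect; plate controls were DMSO vehicle for no effect and no enzyme for full effect; nearly all actives have a fitted effect of over 65% in size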
# Target sequence (Q9BV86 whole entry, looked up): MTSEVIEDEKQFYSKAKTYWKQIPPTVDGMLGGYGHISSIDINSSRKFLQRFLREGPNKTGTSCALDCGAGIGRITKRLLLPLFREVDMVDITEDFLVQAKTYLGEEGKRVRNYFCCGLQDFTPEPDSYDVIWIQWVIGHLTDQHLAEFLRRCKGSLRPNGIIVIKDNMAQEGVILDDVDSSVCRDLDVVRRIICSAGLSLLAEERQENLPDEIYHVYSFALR
# FH mod: Identification of activators of human fumarate hydratase by quantitative high-throughput screening; Fumarate hydratase, mitochondrial (Homo sapiens), P07954; FH coupled MDH/diaphorase resazurin fluorescence, 15 min; Potency, µM (titrated, usually from 79.9 µM), for the others: at the highest dose activity change, negative = inhibition, actives largely listed as inhibitors; 54,000 tested, 0.22% active; also: potency is read from the fitted curve at half-maximal effect; % is scaled to controls: 0 for no effect and ±100 for the full control effect; the screen sought activators but most active calls are inhibition curves; nearly all actives have a fitted effect of over 45% in size
# B2AR arrestin ag: beta-arrestin recruitment by human beta2-adrenergic receptor ligands; AID 1347077; 44,000 tested, under 10 active; Potency, µM (highest dose often 46.1 µM), hits mostly activators; P07550; HTLA Tango cells, beta-arrestin recruitment, luciferase luminescence, 18 h;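 also: potency is read from the fitted curve at half-maximal effect; 0% = DMSO and full agonism = EC100 isoproterenol or metaproterenol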
#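 Ligand-induced beta-arrestin recruitment to recombinant beta2-AR is measured via a tTA-driven luciferase reporter in Tango cells after 18 hr compound exposure at 37 degrees C. Concentrations span up to 46 microM.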
# * hit, by the source's call; i = inactive; ? = inconclusive; . = no result shown; ! = a repeat was not active; [ ] = another dose, or the depositor's remark. The entries come from a sample that favours hits as a whole. Calls follow the shape of the dose curve; as a rule, active = well fitted curve in the direction sought with a large enough effect; inconclusive = small, poorly fitted or top-dose-only effect, or another doubt; inactive = no such curve, though single readings can be large; an effect the other way counts as inactive or inconclusive.
SMILES,GALK inhibitor,TSG101-PTAP inh,NTMT1 inhibitor,FH mod,B2AR arrestin ag
Nc1nccc(-c2c(-c3ccc(F)cc3)ncn2C2CCN(Cc3ccon3)CC2)n1,.,.,3%,.,.
CC(=O)N1CCN(c2ccc(O)cc2)CC1,.,.,28µM*,?,.
O=[S+]([O-])(NCC#CCSc1nnc(-c2cccc3ccccc23)o1)c1ccc(F)cc1,.,.,14%,.,.
CCCCNc1ncc2c(-c3ccc(CN4CCN(C)CC4)cc3)cn(C3CCC(O)CC3)c2n1 (stereo not given),.,.,79µM*!,-4%,.
O=C1Nc2ccc(I)cc2C1=Cc1cc(Br)c(O)c(Br)c1,.,.,17µM*,?,.
N#C/C(=C\c1ccc(-c2ccc(Cl)c(C(=O)O)c2)o1)c1nc2ccccc2[nH]1,0%,i,?,40µM*,i
CCCCN=C(N)N=C(N)N,.,.,.,i,.
N=c1ccn2c(n1)O[C@H]1C(O)[C@@H](CO)O[C@H]12 (stereo not given in full),.,.,.,-6%[53.3 µM],.
CC(=O)c1cccc(NC(=O)CCCN2C(=O)COc3ccc(C)cc32)c1,3%,i,79µM*,4%,i
c1cncc(-c2ccc(CNc3nc(N4CCCC4)nc4ccccc34)cc2)c1,.,.,40µM*,.,.
CC(=CC(=O)Nc1ccccc1C(=O)O)c1ccc2ccccc2c1,.,.,34µM*,-3%[53.3 µM],.
CCN(Cc1ccccc1)C(=O)c1cc2c(=O)[nH]c3ccc(C)cc3c2s1,-4%,i,89µM*,?,i
CCOc1ccc(/C=C(\C#N)C(=O)Nc2sc3c(c2C(=O)OC)C(C(=O)OC)CC3)cc1OC (stereo not given),-2%,i,10µM*,4%,i
Cn1cc(C2=C(c3c4n(c5ccccc35)CCC(CN)C4)C(=O)NC2=O)c2ccccc21 (stereo not given),.,.,40µM*!,-7%[53.3 µM],.
CC(=O)Nc1c(C)nn(-c2ccccc2)c1N1CCC(C(=O)Nc2cccc(C(F)(F)F)c2)CC1,0%,i,-11%,-6%,i
N#C/C(=C\c1ccc(O)c(O)c1)C(=O)NCCCNC(=O)/C(C#N)=C/c1ccc(O)c(O)c1,.,.,1.3µM*,?,.
COc1ccc2nc(S(=O)(=O)Cc3ncc(C)c(OC)c3C)[nH]c2c1,.,.,11%[57.5 µM],-1%,.
c1cncc(CNc2ncnc3ccc(-c4ccco4)cc23)c1,.,.,-2%,.,.
Brc1ccccc1-c1nc(NCc2ccc(-c3cccnc3)cc2)c2ccccc2n1,.,.,16%,.,.
O=[N+]([O-])c1ccc(CSc2ncnc3c2ncn3[C@@H]2O[C@H](CO)C(O)[C@H]2O)cc1 (stereo not given in full),.,.,.,-10%[53.3 µM],.
O=C1OC(COc2ccccc2[N+](=O)[O-])CC1Cc1ccccc1 (stereo not given),.,.,5%,.,.
CC[C@]1(O)CC2CN(CCc3c([nH]c4ccccc34)[C@@](C(=O)OC)(c3cc4c(cc3OC)N(C)[C@H]3[C@@](O)(C(=O)OC)[C@H](OC(C)=O)[C@]5(CC)C=CCN6CC[C@]43[C@@H]65)C2)C1 (stereo not given in full),.,.,45µM*!,-2%,.
NCc1ccc(OCCCc2sc(-c3ccc4c(c3)/C(=N/Nc3nc5ccccc5s3)CCC4)nc2C(=O)O)cc1,.,.,40µM*!,14%,.
C=CCNC1=C2CC(C)CC(OC)C(O)C(C)/C=C(\C)C(OC(N)=O)C(OC)/C=C/C=C(\C)C(=O)NC(=CC1=O)C2=O (stereo not given),.,.,-16%,.,.
CC(C)(C)c1ccc(NC(=O)N2CCN(c3ncccc3Cl)CC2)cc1,.,.,6%[57.5 µM],-10%,.
SMILES,GALK inhibitor,TSG101-PTAP inh,NTMT1 inhibitor,FH mod,B2AR arrestin ag
N[C@@H](CC(=O)O)C(=O)Nc1ccc(Cl)cc1C(=O)c1ccc[nH]1,.,.,3%,.,.
CSc1ncc(C(=O)Nc2ccc(F)cc2F)c(-c2ccccc2)n1,1%,i,9%,0%,i
Cc1ccc2nc(/C(C#N)=C/c3ccc(-c4cccc(Cl)c4)o3)[nH]c2c1,1%,i,?,-3%,i
Cc1noc(C)c1-c1ccc2ncnc(NCc3ccc(F)cc3)c2c1,.,.,11%,.,.
O=C1/C(=C/c2ccc(O)c(O)c2)Oc2ccccc21,.,.,28µM*,?,.
CCOC(=O)c1cnn(-c2ccc(C(=O)Nc3cc(OC)c(OC)c(OC)c3)cc2)c1N,-1%,i,89µM*,-24%,i
CC(NC(=O)CCCn1c(=O)c2cccn2c2cccnc21)c1ccccc1 (stereo not given),0%,i,89µM*,10%,i
N#C/C(=C\c1ccc(-c2ccc(C(=O)O)cc2)o1)c1nc2ccccc2[nH]1,-2%,i,45µM*,28µM*,i
Cc1cc(-c2nnc3n2CCCCCC3)c(C)n1-c1ccccc1,.,.,12%,.,.
CCCCNc1ncc2c(-c3ccc(S(=O)(=O)N4CCOCC4)cc3)nn(C3CCC(O)CC3)c2n1 (stereo not given),.,.,14%[57.5 µM],4%,.
O=C1Nc2ccccc2/C1=C/c1cc(Cl)c(O)c(Cl)c1,.,.,35µM*!,.,.
CNC(=O)C1CCN(c2nc(-c3ccc(Br)cc3)cs2)CC1,.,.,-20%,.,.
COc1ccc(CCNC(=O)CCc2c(C)nc3cc(-c4cccc(F)c4)nn3c2C)cc1OC,8%,i,89µM*,-26%,i
O=C(O)/C(S)=C/c1ccc(I)cc1,.,.,79µM*,.,.
CCOc1ccc(CCNC(=O)c2cc3sccc3n2Cc2ccccc2)c(F)c1OCC,.,.,18%,.,.
Cc1ccc(S(=O)(=O)Nc2cnccc2C(=O)Nc2ccc(N3CCOCC3)cc2)cc1,.,.,14%,.,.
COC(=O)c1ccc(=O)c2nc3/c(=C/O)c(O)cc(=O)c3[nH]c12,.,.,35µM*,-6%,.
CCCCCCCCCCCCCCCCCCN(CCCCCCCCCCCCCCCCCC)CCCN(CCO)CCO,.,.,.,-15%[53.3 µM],.
O=C(OCC#CCSc1nnc(-c2ccc3ccccc3c2)o1)c1ccc(F)cc1,.,.,5%,.,.
CC(=O)OC1C(=O)C2C3OCC4=C3[C@@](C)(CC[C@@H]4O)CC[C@]2(C)[C@H]1C(C)C (stereo not given in full),.,.,7%[29.8 µM],-1%[53.3 µM],.
Cc1ccc(NS(=O)(=O)c2ccccc2C(=O)Nc2nc(-c3ccccc3)cs2)cc1,.,.,14%,.,.
C[Se]CCC(N)C(=O)O (stereo not given),.,.,16µM*!,5%,.
COc1ccccc1N1CCN(C(=O)c2cn(CC(C)C)c(=O)c3c2c2ccccc2n3C)CC1,7%,i,?,-14%,i
CCOc1ccc(CCNC(=O)CSc2n[nH]c(-c3ccccc3)n2)cc1OCC,4%,i,6%,6.3µM*,i
CCCOc1ccc(CNC(=O)C2CCN(c3nc4ccccc4nc3C(F)(F)F)CC2)cc1,2%,i,1%,2%,i
COc1ccc(C(=O)Nc2ccc(NC(=O)c3cccs3)cc2)cc1OC,-1%,i,?,28µM*[activator],i
